Compounds with a hit are over-represented: about 1.9% of the library has one in this group of screens.
BAP1 inh: blocks human BAP1 ubiquitin-AMC hydrolysis; recombinant BAP1, Ub-AMC hydrolysis fluorescence kinetic; stronger effect = lower value; activity remaining (% of control), % at 20 µM; hit rate 0.48% among 72,000; AID 436;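 active = activity remaining at or below 50% of control, provided the compound also passes the data quality filters; inactive = the rest, including low values that fail the filters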;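 note: 100% = DMSO wells rate and 0% = substrate alone blank rate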
HER2 expr 66K: inhibitors of human Her2 kinase expression | P04626 | SKBR-3 HER2 protein level, AlphaScreen, 18-24 h; stronger effect = lower value | HER2 level % of control, % at 10 µM | hit rate 0.69% among 65,000 | AID 645;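 active = HER2 level under 5% of the carrier-only control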;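 note: 100% = DMSO carrier and 0% = 500 nM PU-H71 HSP90 inhibitor; lower value means stronger loss of Her2 protein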
SK-BR-3 tox 24h: SK-BR-3 proliferation inhibitors; hit rate 0.47% among 41,000; viability, % at 10 µM; SK-BR-3 viability, CellTiter-Glo ATP luminescence, 24 h; stronger effect = lower value; AID 847;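 active = viability at or below the median of all test compounds minus 3 SD, in both replicates if run twice, cut at about 45% in these data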;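 note: 100% = median untreated cell wells and 0% = median positive control drug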
Hsp90 block: displaces geldanamycin probe from tumor Hsp90. P07900. inhibition, % at 30 µM. NCI-N417 lysate Hsp90, Cy3B-geldanamycin FP displacement. hit rate 0.35% among 64,000. AID 429;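 active = inhibition above 50%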;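 note: 0% = tracer plus lysate wells and 100% = tracer alone without lysate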
S1P1 ag pot: activates or potentiates agonism at human S1P1 receptor; AID 449; activation, % at 9.5 µM; S1P1 CRE-bla cells, forskolin, beta-lactamase FRET, potentiator mode; S1P1 agonist co-added at EC20, 2 nM; 100% = saturating reference agonist, 0% = basal; hit rate 0.57% among 56,000;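 active = activation above a cutoff set at the mean activation of all tested compounds plus 3 SD, cut at about 54% in these data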;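 note: forskolin at 4 µM as EC80 and the EC20 agonist is SEW2871; 100% = SEW2871 at its EC100 plus forskolin at EC80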
Target sequence (P21453 whole entry, looked up): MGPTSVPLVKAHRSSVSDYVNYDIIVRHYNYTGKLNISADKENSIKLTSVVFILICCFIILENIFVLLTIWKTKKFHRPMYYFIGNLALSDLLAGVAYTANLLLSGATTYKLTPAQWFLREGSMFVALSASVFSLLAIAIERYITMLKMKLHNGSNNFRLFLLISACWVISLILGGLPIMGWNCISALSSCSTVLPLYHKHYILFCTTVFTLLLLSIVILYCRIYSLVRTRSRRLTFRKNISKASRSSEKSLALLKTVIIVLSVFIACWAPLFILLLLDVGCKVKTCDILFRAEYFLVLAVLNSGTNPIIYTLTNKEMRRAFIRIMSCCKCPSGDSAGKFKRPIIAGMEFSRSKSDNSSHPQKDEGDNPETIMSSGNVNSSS
TNAP act mid DEA: human TNAP activation, intermediate phosphate acceptor; 64,000 tested, under 10 active; activation factor at 20 µM; purified TNAP, CDP-star luminescence, 100 mM DEA, 30 min; stronger effect = higher value; scale: 0 levamisole-inhibited, 1 vehicle-only enzyme; AID 813;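 active = activation factor of at least 2 at 20 µM, relative to controls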
BAP1 inh confirm: BAP1 (human) enzyme inhibition, confirmed; shares compounds with BAP1 inh; purified BAP1, Ub-ethyl ester hydrolysis, HPLC; stronger effect = lower value; % of control activity, % at 20 µM; hit rate 8% among 310; AID 753;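 active = percent of control activity at or below 60%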
Starred values were filed as active, the others as inactive; i = inactive; ? = inconclusive; nt = not tested or not shown.

SMILES	BAP1 inh	HER2 expr 66K	SK-BR-3 tox 24h	Hsp90 block	S1P1 ag pot	TNAP act mid DEA	BAP1 inh confirm
CCc1nc(SCC(=O)Nc2ccc3c(c2)OCCO3)c2oc3ccccc3c2n1	49.7*	102.0	89.3	-0.9	3.1	0.9	?
Cc1onc(-c2ccccc2)c1C(=O)Nc1sc2c(c1C#N)CCC2	nt	68.2	43.9*	nt	-13.5	0.9	nt
CCn1c(=O)c2cc(C(=O)N3CCOCC3)sc2c2ccccc21	47.2*	67.6	nt	-1.6	-32.6	0.9	82.8
c1cc(CNC2=NCCCCC2)ccn1	86.2	96.5	nt	35.6	-5.2	1	nt
COc1ccc(-c2nnc(SCC(=O)c3cc(C)n(Cc4cccs4)c3C)o2)cc1	58.2	52.5	nt	-6.3	-5.5	0.8	nt
COc1ccccc1N1CCN(c2nc3ccccc3nc2C(C#N)C(=O)OC(C)C)CC1 (stereo unspecified)	45.8*	105.5	97.7	-0.7	-11.9	0.7	117.2
CCOC(=O)N1CCN(C(=O)c2cccn3c(=O)c4sccc4nc23)CC1	48.5*	66.6	96.3	0.2	nt	0.9	99.7
O=C(NCCSc1c[nH]c2ccccc12)c1ccco1	87.9	71.5	nt	-1.5	14.7	0.8	nt
O=C(O)C1CCCCN1S(=O)(=O)c1ccc(Cl)s1 (stereo unspecified)	88.3	69.5	nt	-1.1	5.9	1	nt
CC(Nc1ncnc2nc[nH]c12)c1ccccc1 (stereo unspecified)	89.7	92.6	nt	0.7	-6.7	1.1	nt
CC(C)Cn1cc(C(=O)N2CCN(c3ccccn3)CC2)c2c3ccccc3n(C)c2c1=O	49.8*	90.0	73.2	-4.9	3.0	0.9	142.8
COc1ccc(OC)c(NC(=O)c2c(NC(=O)CNCc3ccco3)sc3c2CCC3)c1	109.2	91.6	95.6	-2.0	-12.7	1	nt
Cc1cc(C(F)(F)F)nn1CC(=O)NCC1CCCO1 (stereo unspecified)	84.1	86.1	73.5	-0.1	-1.9	0.9	nt
Cc1ccc2[nH]c(=O)c(C(c3nnnn3CCc3ccccc3)N3CCOCC3)cc2c1 (stereo unspecified)	45.6*	92.0	84.0	-0.1	2.6	0.8	89.8
COc1ccc(-c2cc3c(=O)n(CC(=O)NC4CCN(Cc5ccccc5)CC4)ncn3n2)cc1	45.5*	70.0	88.0	0.5	-16.0	0.9	87.0
CCOc1cccc(C(=O)Nc2nnc(-c3ccco3)s2)c1	61.0	93.7	92.0	-0.1	nt	0.9	nt
Cc1ccc(-c2noc(C3CCN(S(C)(=O)=O)CC3)n2)o1	95.5	84.4	82.8	7.0	18.3	0.9	nt
Cc1cc(OCc2ccc(F)cc2)nc(-c2ccccc2O)n1	37.2*	96.0	92.6	-0.6	nt	0.9	165.3
CCOc1cc(-c2nc(-c3cc(OC)c(OC)c(OC)c3)no2)cc(OCC)c1OCC	79.0	94.2	94.0	1.2	nt	1	nt
CCc1ccc(N/C(SCc2cccc(F)c2)=C(/C#N)C(=O)NCc2ccco2)cc1	32.3*	84.5	nt	-0.1	nt	0.9	111.3
CCOc1cc(C(=O)OCC(=O)NCc2ccco2)cc(OCC)c1OCC	76.5	101.7	nt	-6.2	0.9	0.9	nt
O=S(=O)(c1ccc2c(c1)oc1ccccc12)N1CCOCC1	40.8*	98.6	93.1	1.9	nt	1	112.1
CCC(C)Sc1nc2c(cnn2-c2ccc(C)c(C)c2)c(=O)[nH]1 (stereo unspecified)	76.2	102.0	nt	-2.9	-58.5	0.9	nt
Cc1sc2nc(CN3CCOCC3)nc(N3CCC(C(N)=O)CC3)c2c1C	106.5	97.6	nt	-1.8	6.9	0.9	129.4
O=C(Nc1ccc(Oc2ccccc2)cc1)c1cnc2n(c1=O)CCS2	157.2	83.6	nt	-4.0	94.0*	0.7	nt
SMILES	BAP1 inh	HER2 expr 66K	SK-BR-3 tox 24h	Hsp90 block	S1P1 ag pot	TNAP act mid DEA	BAP1 inh confirm
Cc1cccc(-n2c(=O)[nH]c3c(C(N)=O)nc(-c4ccccc4Cl)nc32)c1	38.1*	26.9	nt	-3.3	-29.5	1	139.0
Clc1ccc(-c2ccc[nH]2)cc1	267.6	nt	nt	nt	nt	nt	nt
COc1cccc(C2C(C#N)=C(N)OC3=C2C(=O)CC(c2ccco2)C3)c1OCc1ccc(F)cc1 (stereo unspecified)	45.6*	78.3	72.7	-7.4	-5.1	0.9	100.0
COc1ccc2c(c1)c1nc(SCC(C)C)n(CCO)c(=O)c1n2C	47.7*	80.3	nt	-2.8	-3.3	1	117.4
Cc1ccc(CNC(=O)c2cn(C3CCCCC3)c(=O)c3c2c2ccccc2n3C)o1	164.3	74.9	nt	-5.1	nt	1	nt
COc1cccc(CNS(=O)(=O)c2cn(C)cn2)c1	99.4	76.4	89.1	0.5	-7.4	0.9	nt
Oc1ccccc1CNCCCNCc1ccccc1O	77.6	108.3	96.3	-2.1	nt	1.3	nt
O=C(CSc1nnc(-c2cc3ccccc3cc2O)n1Cc1ccco1)c1ccc(F)cc1	40.3*	84.3	100.7	-2.5	58.7	0.9	77.5
COc1ccc(S(=O)(=O)Nc2ccc3c(c2)OCCO3)cc1Cl	73.0	103.3	94.8	2.1	18.0	1	nt
CCC(=O)N1CCc2cc(S(=O)(=O)NC(C(=O)NCc3ccc(C)cc3)C(C)C)ccc21 (stereo unspecified)	37.8*	87.7	102.2	1.0	6.3	1	i
O=C(NCCN1CCN(C(=O)c2cc3ccccc3oc2=O)CC1)c1cc2ccccc2oc1=O	76.5	98.8	73.2	-1.6	0.0	0.9	nt
CC(=O)Nc1ccccc1OCC(=O)c1cc(C)n(Cc2cccs2)c1C	80.7	69.2	nt	-0.3	110.2*	0.9	nt
COc1ccccc1-c1nc(-c2ccncc2)no1	100.0	73.1	97.0	-6.9	24.9	0.9	nt
COc1cc(OC)c(-c2nnc(-c3ccc(OC)c(OC)c3OC)o2)cc1OC	nt	86.0	nt	-2.8	nt	1	nt
CCCc1ccc(Oc2c(-c3ccc(O)c(C)c3O)n[nH]c2C)cc1	43.4*	84.3	86.0	-0.4	50.0	1.1	63.6
CCOC(=O)C1CCCN(c2ccc(NC(=O)c3snc4c(=O)[nH]cnc34)cc2)C1 (stereo unspecified)	43.7*	100.6	85.2	7.1	-11.9	0.9	103.3
O=C1[C@H]2[C@@H](C(=O)N1c1cc(Cl)cc(Cl)c1)[C@]1(C(=O)Nc3ccccc31)N1CCC[C@@H]21	43.8*	78.9	94.2	-25.8	-1.8	0.9	94.9
N#Cc1ccccc1Sc1ccccc1C(=O)N1CCOCC1	nt	113.9	nt	-1.8	-5.2	0.9	nt
Cc1sc(NC(=O)CSc2nnc(-c3ccccc3)o2)c(C#N)c1C	28.7*	93.4	85.4	-7.9	-18.0	0.9	37.2*
O=C(CCSc1nnc2scc(-c3ccccc3)n12)Nc1nc(-c2ccccc2)ns1	45.0*	102.5	79.7	-2.6	-28.6	1	126.0
